From PubChem BioAssay (EPA / NIEHS)
Records with an inconclusive call do not appear. A structure can be active in one record and inactive in another. Activity calls are given as the source filed them. The calls were made as follows, unless noted: active = hit-call score of the fitted dose curve at least 0.9, where 1 is the maximum; inactive = score below 0.9.

Tests used:
[1] = CCTE_Shafer_MEA_dev_per_burst_spike_percent: CCTE's Neural Network Formation Assay for Percent of Spikes in a Burst, Shafer Lab (AID 2284032)
Outline: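 Value is trapezoidal AUC over recordings on days 5, 7, 9 and 12 of the well-mean fraction of spikes falling in single-electrode bursts; rat cortical cultures exposed continuously from plating, treatment renewed DIV 5 and 9, fitted downward against DMSO.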

[2] = CCTE_Shafer_MEA_dev_active_electrodes_number: CCTE's Neural Network Formation Assay for Number of Active Electrodes, Shafer Lab (AID 2284040; active = hit-call score of the fitted dose curve at least 0.9, where 1 is the maximum)
Outline: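 Developing rat cortical networks on MEAs, exposed DIV 0–12. Value is the AUC of active-electrode counts (≥5 spikes/min) from days 5, 7, 9, 12, relative to DMSO.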

[3] = CCTE_Shafer_MEA_dev_per_burst_interspike_interval: CCTE's Neural Network Formation Assay for Burst Interspike Interval, Shafer Lab (AID 2284044)
Outline: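 Developmental network-formation MEA in primary rat cortical cultures with exposure spanning days 0–12. Within-burst ISI is averaged per well and integrated across recording days by area under the curve, with DMSO as negative control baseline.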

[4] = CCTE_Shafer_MEA_dev_burst_duration_mean: CCTE's Neural Network Formation Assay for Mean Burst Duration, Shafer Lab (AID 2284045)
Outline: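 Network-formation assay in primary rat cortical neurons; treatment spans twelve days of development. Mean burst duration per well is integrated by trapezoidal AUC and fitted in the loss-of-signal direction against DMSO baseline.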

[5] = CCTE_Shafer_MEA_dev_interburst_interval_mean: CCTE's Neural Network Formation Assay for Mean Interburst Interval, Shafer Lab (AID 2284046);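 also: well-mean interburst interval of bursting electrodes as AUC over four recording days; curve fitted for decrease in interburst interval relative to DMSO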
Outline: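 Developing rat cortical networks on 48-well MEAs receive compound from the day of plating. Burst intervals from each active electrode are averaged per well, and AUC over the recording days is fitted in the negative direction against DMSO.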

[6] = CCTE_Shafer_MEA_dev_inter_network_spike_interval_mean: CCTE's Neural Network Formation Assay for Mean Inter-network Spike Interval, Shafer Lab (AID 2284047)
Outline: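 Rat cortical cultures, 1.5 x 10^5 cells/well on 48-well MEA plates; continuous exposure days 0–12, medium and compound refreshed DIV 5, 9. Mean time between consecutive network-spike peaks; AUC across DIV 5/7/9/12; DMSO baseline, negative fitting direction.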

[7] = CCTE_Shafer_MEA_dev_network_spike_number: CCTE's Neural Network Formation Assay for Number of Network Spikes, Shafer Lab (AID 2284048);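 also: synchronized bursts across electrodes counted on days 5 7 9 12 and integrated as AUC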
Outline: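 Extracellular recordings from 16-electrode wells track network formation in rat cortical cultures under continuous treatment from plating. The endpoint is network spike number, expressed as AUC across DIV 5–12 relative to DMSO vehicle.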

[8] = CCTE_Shafer_MEA_dev_network_spike_peak: CCTE's Neural Network Formation Assay for Mean Number of Electrodes in Network Spike, Shafer Lab (AID 2284049)
Outline: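 Continuous 12-day exposure of rat cortical cultures, starting at plating, on MEA plates. Endpoint: electrodes participating in network-spike peaks, AUC across DIV 5–12, DMSO as negative control.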

[9] = CCTE_Shafer_MEA_dev_spike_duration_mean: CCTE's Neural Network Formation Assay for Mean Spike Duration, Shafer Lab (AID 2284051);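 also: mean network spike duration pooled as area under curve over DIV 5 to 12 recordings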
Outline: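 Readout is the average length of network spikes, clustered firing across electrodes, summed over DIV 5, 7, 9 and 12 as area under the curve. Neurons from rat cortex developed networks on MEA plates under continuous 12-day exposure.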

[10] = CCTE_Shafer_MEA_dev_network_spike_duration_std: CCTE's Neural Network Formation Assay for Standard Deviation of Network Spike Duration, Shafer Lab (AID 2284052);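 also: area under curve of spike duration SD across recording days 5 to 12; hits are decreases in network spike duration SD versus DMSO vehicle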
Outline: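 Read-out is the trapezoidal area-under-the-curve across recordings made on days 5, 7, 9 and 12, fitted in the negative direction against DMSO baseline. Neurons were primary rat cortical cells treated from day 0, with treatment renewed at each feed.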

[11] = CCTE_Shafer_MEA_dev_per_network_spike_spike_number_mean: CCTE's Neural Network Formation Assay for Mean Number of Spikes in a Network Spike, Shafer Lab (AID 2284053)
Outline: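 Continuous twelve-day exposure of developing rat cortical networks grown over 16 microelectrodes per well; spontaneous firing is captured at four time points, and the per-network-spike spike number is integrated over development by trapezoidal AUC.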

[12] = CCTE_Shafer_MEA_dev_per_network_spike_spike_percent: CCTE's Neural Network Formation Assay for Percent of Spikes in a Network Spike, Shafer Lab (AID 2284054)
Outline: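 Developing networks of rat cortical neurons are dosed at day 0 and recorded extracellularly four times up to day 12. The endpoint is the area under the curve of percent spikes in network spikes, fitted in the negative direction relative to DMSO.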

[13] = CCTE_Shafer_MEA_dev_AB: CCTE's Alamar Blue Assay for Cytotoxicity in the Neural Network Formation Assay, Shafer Lab (AID 2284083; active = hit-call score of the fitted dose curve at least 0.9, where 1 is the maximum;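 also: resazurin reduction fluorescence as viability of cultured neurons; twelve days of exposure from plating with re-dosing on DIV 5 and 9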)
Outline: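 Fluorescent resazurin reduction serves as the viability read-out, with DMSO as negative control and baseline. Cells were primary rat cortical neurons grown on MEA plates and dosed from day 0 to day 12, treatment renewed on DIV 5 and 9.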

[14] = CCTE_Shafer_MEA_dev_mutual_information_norm: CCTE's Neural Network Formation Assay for Mutual Information Normalization, Shafer Lab (AID 2284091)
Outline: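 Exposure of primary rat cortical neurons began at plating and ran to DIV 12, with full media and treatment renewal after DIV 5 and 9 recordings. Mutual information AUC (DIV 5–12) was analysed for loss versus DMSO.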

[15] = CCTE_Shafer_MEA_dev_correlation_coefficient_mean: CCTE's Neural Network Formation Assay for Mean Correlation Coefficient, Shafer Lab (AID 2284093)
Outline: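 Read-out: well-mean correlation coefficient of spike trains between electrode pairs, collapsed over four recording days as trapezoidal area-under-the-curve. Developing rat cortical neuron networks grown on MEAs received test chemical continuously from plating.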

[16] = IUF_NPC1b_proliferation_BrdU_72hr: Leibniz Research Institute for Environmental Medicine (IUF) 72-hour Neural Progenitor Cell Bromodeoxyuridine (BrdU) Proliferation Assay (NPC1b) (AID 2284207)
Outline: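 Neural progenitor spheres of human fetal origin are treated for three days; BrdU added for the last 16 h is quantified by luminescence ELISA, with DMSO as baseline and EGF/FGF omission as positive control.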

[17] = IUF_NPC1a_proliferation_area_72hr: Leibniz Research Institute for Environmental Medicine (IUF) 72-hour Neural Progenitor Cell Proliferation Area Assay (NPC1a) (AID 2284208)
Outline: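 Proliferation is scored as sphere area gain in primary human fetal neural progenitors treated for 72 h in EGF/FGF-containing medium. Viability, LDH and BrdU readouts come from the same wells.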

[18] = IUF_NPC1_viability_72hr: Viability Assessment at 72 hours in the Leibniz Research Institute for Environmental Medicine (IUF) Neural Progenitor Cell Proliferation Assay (NPC1) (AID 2284209)
Outline: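 Alamar blue fluorescence (RFU) after 72 h exposure, normalized to DMSO baseline. hNPC spheres from GW 16-19 fetal cortex, single sphere per well in growth-factor medium; no compound renewal.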

[19] = CCTE_Mundy_HCI_Cortical_Synap_Neur_Matur_NeuriteSpotCountPerNeuriteLength: CCTE's Synaptogenesis and Neurite Maturation Assay in rat cortical cells for Neurite Spot Count per Neurite Length, Mundy Lab (AID 2284210)
Outline: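 Neurite-associated synapse density (synaptophysin puncta per unit neurite length) is measured by fluorescence high-content imaging in rat cortical cultures treated from DIV 7 and fixed at DIV 12, with DMSO as negative control.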

[20] = CCTE_Mundy_HCI_Cortical_Synap_Neur_Matur_BPCount: CCTE's Synaptogenesis and Neurite Maturation Assay in rat cortical cells for Branch Point Count, Mundy Lab (AID 2284211)
Outline: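 In this multiplexed morphology assay, cortical cells from rat receive chemicals at DIV 7 and are fixed at DIV 12, then immunostained and imaged; branch points are counted, with DMSO as baseline.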

[21] = CCTE_Mundy_HCI_Cortical_NOG_NeuriteCount: CCTE's Neurite Outgrowth Assay in rat cortical cells for Neurite Count, Mundy Lab (AID 2284212);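 also: cells fixed about two days after chemical exposure began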
Outline: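 Rat cortical primary cells; compound added 2 h post-plating, 1/10 dilution of working solution. Anti-betaIII-tubulin/AF488 ICC; ArrayScan neurite count vs DMSO.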

[22] = CCTE_Mundy_HCI_Cortical_NOG_NeuriteLength: CCTE's Neurite Outgrowth Assay in rat cortical cells for Neurite Length, Mundy Lab (AID 2284213)
Outline: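 First, rat primary cortical cells were plated and, 2 h later, given test chemical as a 1/10 dilution. Finally, βIII-tubulin immunostaining enabled automated imaging of neurite length.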

[23] = CCTE_Mundy_HCI_Cortical_Synap_Neur_Matur_NeuriteLength: CCTE's Synaptogenesis and Neurite Maturation Assay in rat cortical cells for Neurite Length, Mundy Lab (AID 2284214)
Outline: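 Read-out: high-content imaging of MAP2-labelled neurites, with synaptophysin and Hoechst co-stain, in rat cortical cultures fixed at DIV 12. Activity fitted in positive direction relative to DMSO baseline.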

[24] = CCTE_Mundy_HCI_Cortical_Synap_Neur_Matur_NeuriteSpotCountPerNeuron: CCTE's Synaptogenesis and Neurite Maturation Assay in rat cortical cells for Neurite Spot Count per Neuron Count, Mundy Lab (AID 2284215)
Outline: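 Synapse density is scored as synaptophysin spots along neurites per neuron in fixed rat cortical neurons, measured at DIV 12 after chemical dosing at DIV 7. DMSO is the negative control and activity baseline.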

CCCCCC=C(C)C(CC)CCO (stereo not given)
outcome [1]: inactive | outcome [2]: inactive | outcome [3]: inactive | outcome [4]: inactive | outcome [5]: inactive | outcome [6]: inactive | outcome [7]: inactive | outcome [8]: inactive | outcome [9]: inactive | outcome [10]: inactive | outcome [11]: inactive | AC50 [12]: 5 µM (active) | outcome [12]: inactive | outcome [13]: inactive | outcome [14]: inactive | outcome [15]: inactive | outcome [16]: inactive | outcome [17]: inactive | outcome [18]: inactive | outcome [19]: inactive | outcome [20]: inactive | outcome [21]: inactive | outcome [22]: inactive | outcome [23]: inactive | outcome [24]: inactive
